PubChem BioAssay
Activity calls are given as the source filed them.

Assays:
[1] = test system: Plasmodium falciparum Sir2 (PF13_0152, Sir2A); assay: Plasmodium falciparum Sir2A binding compounds – biochemical, small-molecule microarray, 635 nm fluorescence, primary screen (AID 1098); details: fluorescence 635 nm, higher = more signal;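 note: score merges spot fluorescence intensity with its signal-to-noise ratio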
[2] = probe aDKK1 binding to arrayed compounds – biochemical, biotinylated probe, 635/667 nm fluorescence, primary screen (AID 1099); details: small-molecule microarray, higher = more signal;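 note: score merges 667nm spot fluorescence with signal to noise across triplicate slides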
[3] = probe aCHRDL2 binding to arrayed compounds – biochemical, biotinylated probe, 635/667 nm fluorescence, primary screen (AID 1100); details: small-molecule microarray, higher = more signal
[4] = change in splice reporter luminescence, either direction, cell-based, HEK293, spliceosome inhibition project, primary screen (AID 1101); details: HEK293 splicing luciferase reporter, 24 h, higher = more signal, called active from +8 up or from −8 down;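 note: HEK293 cells carrying a splicing-competent luciferase reporter gene; test concentration not given here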
[5] = molecular target: Fibroblast growth factor 10 (Homo sapiens) (UniProt O15520); assay: compounds binding fibroblast growth factor 10 – biochemical, small-molecule microarray, 635 nm fluorescence, primary screen (AID 1102); details: FGF10 binding, fluorescence 635 nm, higher = more signal
Chain of Fibroblast growth factor 10 (Homo sapiens) (O15520 whole entry, looked up): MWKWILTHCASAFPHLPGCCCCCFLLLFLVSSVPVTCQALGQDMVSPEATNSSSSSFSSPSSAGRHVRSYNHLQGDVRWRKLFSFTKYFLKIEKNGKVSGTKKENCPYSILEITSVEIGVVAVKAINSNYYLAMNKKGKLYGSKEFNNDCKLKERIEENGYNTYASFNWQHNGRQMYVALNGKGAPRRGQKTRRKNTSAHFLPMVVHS

[6] = test system: glycogen synthase kinase-3 (GSK3A per assay name; protocol says GSK3B); assay: compounds binding glycogen synthase kinase-3 – biochemical, small-molecule microarray, 635 nm fluorescence, GSK3A, primary screen (AID 1103); details: fluorescence 635 nm, higher = more signal; note: the record names both GSK3A and GSK3B
[7] = molecular target: Epidermal growth factor receptor (Homo sapiens) (UniProt P00533); assay: compounds binding epidermal growth factor receptor – biochemical, small-molecule microarray, 635 nm fluorescence, primary screen (AID 1104); details: EGFR binding, higher = more signal;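 note: score merges 667 nm emission intensity with spot signal to noise over triplicate slides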
Chain of Epidermal growth factor receptor (Homo sapiens) (P00533 whole entry, looked up): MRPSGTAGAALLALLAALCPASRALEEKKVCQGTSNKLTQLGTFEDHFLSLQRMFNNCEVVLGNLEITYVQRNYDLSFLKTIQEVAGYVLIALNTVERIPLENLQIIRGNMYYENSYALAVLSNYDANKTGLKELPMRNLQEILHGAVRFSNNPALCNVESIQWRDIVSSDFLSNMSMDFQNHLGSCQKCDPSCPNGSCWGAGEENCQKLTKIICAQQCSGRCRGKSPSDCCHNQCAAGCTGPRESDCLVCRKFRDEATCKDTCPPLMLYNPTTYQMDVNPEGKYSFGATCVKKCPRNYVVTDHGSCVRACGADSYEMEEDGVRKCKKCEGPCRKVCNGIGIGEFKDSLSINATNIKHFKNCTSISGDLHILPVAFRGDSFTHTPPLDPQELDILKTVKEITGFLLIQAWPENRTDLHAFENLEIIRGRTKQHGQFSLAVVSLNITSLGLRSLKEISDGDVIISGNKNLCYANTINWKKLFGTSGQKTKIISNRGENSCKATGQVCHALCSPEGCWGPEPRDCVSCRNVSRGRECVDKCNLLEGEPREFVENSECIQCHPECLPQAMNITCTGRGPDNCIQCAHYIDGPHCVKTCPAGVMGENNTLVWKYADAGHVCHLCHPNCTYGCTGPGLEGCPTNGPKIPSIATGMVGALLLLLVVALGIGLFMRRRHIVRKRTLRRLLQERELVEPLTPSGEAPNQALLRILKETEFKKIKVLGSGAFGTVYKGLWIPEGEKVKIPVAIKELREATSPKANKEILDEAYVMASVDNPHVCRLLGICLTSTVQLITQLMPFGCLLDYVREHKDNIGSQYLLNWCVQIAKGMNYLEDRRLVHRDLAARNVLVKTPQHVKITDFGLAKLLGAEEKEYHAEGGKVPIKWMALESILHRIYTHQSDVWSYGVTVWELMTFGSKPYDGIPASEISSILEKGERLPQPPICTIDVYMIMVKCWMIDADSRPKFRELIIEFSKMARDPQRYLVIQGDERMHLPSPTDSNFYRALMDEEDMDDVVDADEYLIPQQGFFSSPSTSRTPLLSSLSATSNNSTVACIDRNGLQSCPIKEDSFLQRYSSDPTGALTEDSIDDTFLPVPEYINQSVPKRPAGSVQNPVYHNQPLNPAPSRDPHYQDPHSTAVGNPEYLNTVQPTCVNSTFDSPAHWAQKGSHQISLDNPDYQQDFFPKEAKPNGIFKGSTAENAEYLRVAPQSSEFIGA

[8] = molecular target: Follistatin-related protein 3 (Homo sapiens) (UniProt O95633); assay: compounds binding follistatin-related protein 3 – biochemical, small-molecule microarray, 635 nm fluorescence, primary screen (AID 1105); details: FSTL3 binding, higher = more signal;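 note: score merges emission near 667 nm and signal to noise per printed spot across three slides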
Chain of Follistatin-related protein 3 (Homo sapiens) (O95633 whole entry, looked up): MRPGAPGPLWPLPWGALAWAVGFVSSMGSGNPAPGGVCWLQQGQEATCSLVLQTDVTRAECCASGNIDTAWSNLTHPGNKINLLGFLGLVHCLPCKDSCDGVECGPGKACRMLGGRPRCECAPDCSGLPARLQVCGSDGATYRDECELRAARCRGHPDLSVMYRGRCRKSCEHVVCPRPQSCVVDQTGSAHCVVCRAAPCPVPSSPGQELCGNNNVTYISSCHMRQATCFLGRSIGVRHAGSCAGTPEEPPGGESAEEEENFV

[9] = molecular target: Dickkopf-related protein 1 (Homo sapiens) (UniProt O94907); assay: small molecules binding DKK1 protein – biochemical, small-molecule microarray, 635 nm fluorescence scan, primary screen (AID 1106); details: higher = more signal;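 note: score merges emission near 667 nm with signal to noise over three replicate slides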
Chain of Dickkopf-related protein 1 (Homo sapiens) (O94907 whole entry, looked up): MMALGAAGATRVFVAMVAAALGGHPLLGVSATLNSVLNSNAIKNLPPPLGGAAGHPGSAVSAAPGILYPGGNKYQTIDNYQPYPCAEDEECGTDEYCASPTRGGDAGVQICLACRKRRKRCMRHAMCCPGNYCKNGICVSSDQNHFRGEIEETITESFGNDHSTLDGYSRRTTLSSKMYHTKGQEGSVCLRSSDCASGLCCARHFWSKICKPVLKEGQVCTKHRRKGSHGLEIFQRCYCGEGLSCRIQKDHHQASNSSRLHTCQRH

[10] = test system: Inhibin beta A chain (activin A); assay: small molecules binding activin A – biochemical, small-molecule microarray, 635 nm fluorescence scan, primary screen (AID 1107); details: INHBA, higher = more signal;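 note: mouse activin A protein probed at 4.33 µg/mL on printed slides; score merges bound-protein fluorescence near 667 nm with spot signal-to-noise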
[11] = test system: Human papillomavirus type 1a protein E7 (residues 44-93); assay: small molecules binding HPV E7 44-93 – biochemical, small-molecule microarray, residues 44-93, 635 nm fluorescence, primary screen (AID 1108); details: fluorescence 635 nm, higher = more signal;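 note: E7 fragment applied at 1 µg/mL in TBST for 1 h at 4 C; score combines spot fluorescence with its signal to noise ratio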
[12] = hepatitis C replication reporter changes, two-sided – Huh7 cells, luciferase reporter, HCV replication inhibitor project, primary screen (AID 1109); details: Huh7 HCV replicon luciferase reporter, 48 h; higher = more signal;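 note: huh7 hepatoma cells harbouring a luciferase neomycin HCV replicon reporter; luciferase luminescence as measure of HCV replicon replication; test concentration not given here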
[13] = molecular target: Left-right determination factor 2 (Homo sapiens) (UniProt O00292); assay: small molecules binding LEFTY2 protein – biochemical, small-molecule microarray, 635 nm fluorescence scan, primary screen (AID 1110); details: higher = more signal
Chain of Left-right determination factor 2 (Homo sapiens) (O00292 whole entry, looked up): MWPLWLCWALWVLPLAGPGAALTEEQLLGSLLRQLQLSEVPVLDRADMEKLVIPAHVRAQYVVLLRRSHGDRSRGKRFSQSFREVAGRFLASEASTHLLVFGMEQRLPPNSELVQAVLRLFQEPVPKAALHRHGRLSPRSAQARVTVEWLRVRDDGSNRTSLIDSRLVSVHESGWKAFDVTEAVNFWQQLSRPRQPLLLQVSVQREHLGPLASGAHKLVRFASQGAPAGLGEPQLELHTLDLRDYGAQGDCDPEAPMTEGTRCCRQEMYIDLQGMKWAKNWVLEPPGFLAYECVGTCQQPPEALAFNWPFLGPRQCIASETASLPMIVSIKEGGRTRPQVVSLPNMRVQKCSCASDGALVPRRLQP

[14] = molecular target: Calmodulin-1 (Homo sapiens) (UniProt P0DP23); assay: small molecules binding calmodulin-1 with EGTA – biochemical, small-molecule microarray, Cy5-labelled CALM1, profiling panel (AID 1111); details: Cy5-CALM1 binding fluorescence, higher = more signal;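 note: labelled calmodulin applied in Tris saline Tween buffer holding calcium plus EGTA and DTT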
[15] = molecular target: Calmodulin-1 (Homo sapiens) (UniProt P0DP23); assay: small molecules binding Ca-loaded calmodulin-1 – biochemical, small-molecule microarray, Cy5-labelled CALM1, plus calcium, artefact control for SMM control-protein annotation, profiling panel (AID 1112); details: Cy5-CALM1 binding fluorescence, higher = more signal;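 note: score merges spot fluorescence with signal to noise from triplicate slides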
[16] = probe aWnt5a binding to arrayed compounds – biochemical, biotinylated probe, 635/667 nm fluorescence, primary screen (AID 1113); details: small-molecule microarray, higher = more signal;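 note: score merges 667 nm fluorescence intensity with signal-to-noise per printed feature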
[17] = probe aShh binding to arrayed compounds – biochemical, biotinylated probe, 635/667 nm fluorescence, primary screen (AID 1114); details: small-molecule microarray, higher = more signal;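 note: probe is biotin-labelled aShh protein from a stem cell growth factor screen; measures binding of labelled protein to compounds printed on the slide; score merges feature fluorescence at 667 nm with signal-to-noise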
[18] = probe aNog binding to arrayed compounds – biochemical, biotinylated probe, 635/667 nm fluorescence, primary screen (AID 1115); details: small-molecule microarray, higher = more signal;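 note: probe is biotinylated aNog protein used at 0.15 µg/mL for 1 h at 4 C; z-score combines 667 nm fluorescence of each spot with its signal to noise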
[19] = molecular target: Torsin-1A-interacting protein 1 (Homo sapiens) (UniProt Q5JTV8); assay: compound microarray binding of lysate hLAP1 – cell lysate, small-molecule microarray, COS7 lysate, 635/667 nm fluorescence, primary screen (AID 1116); details: 635 nm fluorescence, higher = more signal
Chain of Torsin-1A-interacting protein 1 (Homo sapiens) (Q5JTV8 whole entry, looked up): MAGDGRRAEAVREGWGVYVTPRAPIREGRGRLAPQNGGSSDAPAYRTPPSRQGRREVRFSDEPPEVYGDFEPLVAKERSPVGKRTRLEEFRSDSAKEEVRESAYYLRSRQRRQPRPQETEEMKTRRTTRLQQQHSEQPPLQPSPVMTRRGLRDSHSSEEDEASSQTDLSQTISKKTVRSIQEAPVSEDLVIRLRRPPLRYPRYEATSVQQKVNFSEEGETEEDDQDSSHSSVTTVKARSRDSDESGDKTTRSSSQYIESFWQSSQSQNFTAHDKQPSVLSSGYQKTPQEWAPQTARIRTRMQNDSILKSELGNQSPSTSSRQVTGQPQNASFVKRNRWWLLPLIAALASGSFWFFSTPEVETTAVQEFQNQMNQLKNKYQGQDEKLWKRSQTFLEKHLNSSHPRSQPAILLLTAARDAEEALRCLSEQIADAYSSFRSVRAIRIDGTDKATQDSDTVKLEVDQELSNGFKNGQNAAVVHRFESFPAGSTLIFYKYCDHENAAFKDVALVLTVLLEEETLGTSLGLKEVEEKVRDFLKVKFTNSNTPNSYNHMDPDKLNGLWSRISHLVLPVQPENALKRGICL

[20] = molecular target: Alpha-bungarotoxin (Bungarus multicinctus) (UniProt P60615); assay: compounds binding labelled alpha-BTX control protein – biochemical, small-molecule microarray, Alexa647 label, 635/667 nm fluorescence, artefact control for SMM control protein annotation, profiling panel (AID 1117); details: alpha-BTX-A647 binding fluorescence, higher = more signal
Chain of Alpha-bungarotoxin (Bungarus multicinctus) (P60615 whole entry, looked up): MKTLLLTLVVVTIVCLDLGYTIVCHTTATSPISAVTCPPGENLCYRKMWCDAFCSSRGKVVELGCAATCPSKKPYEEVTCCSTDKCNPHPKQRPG

| Compound | composite z-score [1] | composite z-score [2] | composite z-score [3] | z-score [4] | composite z-score [5] | composite z-score [6] | composite z-score [7] | composite z-score [8] | composite z-score [9] | composite z-score [10] | composite z-score [11] | z-score [12] | composite z-score [13] | composite z-score [14] | composite z-score [15] | composite z-score [16] | composite z-score [17] | composite z-score [18] | composite z-score [19] | composite z-score [20] |
| --- | --- | --- | --- | --- | --- | --- | --- | --- | --- | --- | --- | --- | --- | --- | --- | --- | --- | --- | --- | --- |
| CCCCCN1CC=CC23O[C@@H]4/C=C\CCCOC(=O)C4[C@H]2C(=O)N(C(CO)C(C)C)[C@@H]3C1=O (stereo not given in full) | 1.24 | -0.248 | -0.0212 | -0.455 (inactive) | 0.0758 | -0.949 | -0.637 | -0.188 | -0.148 | 1.05 | -0.453 | 0.568 | -0.358 | -0.33 | -0.272 | -0.0107 | -0.416 | -0.158 | 0.174 | -0.0063 |
| C=C(CCCC)C(=O)CC[C@@H](OC(=O)c1cccnc1)c1ccc(CO)o1 | 1.15 | 0.0013 | -0.269 | 0.08 (inactive) | 1.21 | 0.958 | 0.641 | 0.916 | 0.576 | 1.3 | 0.94 | -1.39 | 0.654 | 0.916 | -1.3 | 0.0003 | -0.0035 | -0.0333 | 0.387 | 0.781 |
| O=C1OCC=C[C@H]2OC34C=CCN(CCN5CCOCC5)C(=O)[C@H]3N(CCCO)C(=O)[C@@H]4[C@@H]12 (stereo not given in full) | 0.112 | -0.218 | -0.0654 | -1.52 (inactive) | -0.116 | 0.394 | -0.0604 | 0.292 | 0.163 | 0.715 | 0.449 | 0.658 | -0.235 | -0.0514 | -0.944 | -0.18 | -0.223 | -0.326 | 0.819 | -0.0967 |
| CCCC[C@@H]1C[C@H]1[C@@H](NC(=O)c1ccco1)c1ccc(Cl)cc1 | 0.428 | 0.807 | 1.03 | -0.659 (inactive) | 0.438 | 1.15 | -0.0272 | 0.0636 | 0.461 | 0.89 | 1.28 | -2.37 | 0.232 | 1.68 | 1.1 | -0.0125 | 0.336 | 0.314 | 1.4 | 1.33 |
| [N-]=[N+]=NCc1ccccc1[C@@H]1OC(c2ccc(OCCCO)cc2)=N[C@]1(CCS(=O)(=O)c1ccccc1)C(=O)NCCN1CCOCC1 | 0.916 | 0.934 | 0.952 | -0.406 (inactive) | 1.42 | 1.05 | 0.778 | 1.46 | 0.535 | 0.745 | 1.5 | -0.351 | 0.623 | 1.65 | -0.173 | 0.132 | 0.323 | 1.17 | 2.04 | 1.95 |
| CCOC(=O)C1=CCC(c2ccccc2)N(S(=O)(=O)CC[Si](C)(C)C)C1 (stereo not given) | -0.285 | -0.264 | -0.534 | 0.191 (inactive) | -0.887 | -0.157 | -0.458 | -0.736 | -0.214 | 1.24 | -0.312 | -0.327 | -0.262 | -0.0436 | 0.0045 | -0.208 | -0.262 | -0.338 | -0.28 | 0.115 |
| [N-]=[N+]=Nc1ccccc1C[C@]1(C(=O)NCC(O)CO)N=C(c2ccc(OCCCO)cc2)O[C@H]1c1ccccc1N=[N+]=[N-] (stereo not given in full) | 0.535 | 0.963 | 0.704 | -1.19 (inactive) | -0.255 | -0.517 | -0.363 | -0.736 | -1.12 | 1.01 | 0.577 | -1.74 | -0.588 | 0.771 | 0.839 | -0.0285 | 0.232 | -0.0592 | 0.407 | 0.15 |
| [N-]=[N+]=NCc1ccccc1C[C@]1(C(=O)O)N=C(c2ccc(OCCCO)cc2)O[C@H]1c1ccccc1N=[N+]=[N-] | 1.17 | 0.621 | 0.435 | -3.66 (inactive) | 1.12 | 1.16 | 0.386 | 0.737 | 0.0572 | 0.303 | 1.18 | -1.11 | 0.11 | 1.23 | 0.0606 | 0.0919 | 0.0639 | 1.59 | 1.46 | 1.76 |
| COCCOC(=O)N1C(=O)[C@@]2(c3cc(C#CCCO)ccc31)[C@H](C(=O)N1CCN(c3ncccn3)CC1)[C@H]1C(=O)O[C@H](c3ccccc3)[C@H](c3ccccc3)N1[C@@H]2c1ccccc1OCCO | 0.748 | 0.293 | -0.0474 | -0.32 (inactive) | 0.727 | 1.26 | 0.688 | 0.751 | 0.547 | 0.487 | 1.37 | -1.86 | 0.56 | 1.72 | 0.55 | -0.0614 | -0.214 | 0.207 | 0.249 | 0.64 |
| CCOC(=O)C[C@H]1[C@H](OC(=O)c2cc3ccccc3oc2=O)[C@@H](NC(=O)Cc2ccc(OC)cc2)c2cc(OCCCO)ccc2N1C(=O)c1ccccc1 | 0.39 | -0.351 | -0.355 | -0.854 (inactive) | 0.458 | 0.0878 | 0.436 | 0.23 | 0.313 | 0.726 | 0.856 | -0.273 | 0.427 | -0.13 | -0.342 | -0.139 | 0.299 | 1.75 | 0.559 | 0.258 |
| COCCOC(=O)N1C(=O)[C@@]2(c3ccccc31)[C@H](c1ccccc1OCCO)N1[C@H](c3ccccc3)[C@H](c3ccccc3)OC(=O)[C@H]1[C@@H]2C(=O)Nc1nc2ccccc2s1 | 1.4 | 0.262 | 0.245 | -0.968 (inactive) | 1.1 | 1.32 | 0.661 | 1.34 | 0.476 | 0.0911 | 0.484 | -2.52 | 0.531 | 1.24 | 0.375 | 0.0095 | -0.188 | 0.326 | 0.988 | 1.74 |
